Molecules are shown by their SMILES. Where “and” joins values, the source holds several entries; their conditions need not be identical. Identical values can stand only once. Among all 410,000 compounds or so, about 18,000 (4.4%) were called active. About 7% were inconclusive and are not listed. Cut-off read from the data, not from the text of the source: active = activity change below about -60%; inconclusive = no clear call, values can overlap the other calls; inactive = above about -39%. The entries come from a sample that favours actives as a whole.
% is set by controls: 0 for no effect and ±100 for the full control effect.

The nature of this experiment: qHTS Assay for inhibitors of the human cytomegalovirus (HCMV). Particulars: HFF cells, HCMV-luciferase reporter, 72 h; at 57.5 µM; stronger effect = lower value. Put shortly:
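After 16 h attachment at 37C, HFF cells received test compound and HCMV-luciferase (1 PFU/cell); reporter luminescence read 72 h later, data normalized against buffer-only and known inhibitor Salinomycin.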
A general note: Quantitative high-throughput screening tests each substance at several concentrations.
Regarding `COc1ccc(S(=O)(=O)Nc2cc3c(C(=O)OC(C)C)c(C)oc3c3ccccc23)cc1`, the activity change, negative = inhibition was 4.89% (inactive).
Turning to `COc1ccc(C(=O)NC2CC(C)(C)Cc3c2cnn3-c2ccccc2)c(OC)c1` (stereo not drawn), the activity change, negative = inhibition was -62.5% (active).
Take `COc1ccc(C2=CC(c3ccccc3Cl)n3nc(-c4ccc(Cl)cc4)nc3N2)cc1` (stereo not drawn): the activity change, negative = inhibition is -32.6% (inactive).
As for `O=C(Nc1cccc([N+](=O)[O-])c1)N1CCc2ccccc2C1`, the activity change, negative = inhibition is -65.7% (active).
As to `O=C(O)C1CSC(c2cccnc2)N1` (stereo not drawn), the activity change, negative = inhibition was -2.83% (inactive).
Consider `CNc1nc2cnc(-c3ccsc3)cc2n1Cc1ccccc1`, for which the activity change, negative = inhibition was 12.4% (inactive).
`O=C(NCCCN1CCCC1=O)c1ccc(S(=O)(=O)Nc2ccccc2)cc1`: the activity change, negative = inhibition is -28.4% (inactive).
As to `CC(=O)c1ccc(S(=O)(=O)N2CCC(Oc3ccc(-n4cnnn4)cc3)CC2)cc1`, the activity change, negative = inhibition was -16.1% (inactive) and 9.96% (inactive).
Turning to `COc1ccc(C(=O)/C=C/c2cccnc2)c(OC)c1`, the activity change, negative = inhibition is -71.6% (active).
Take `Cc1ccc(Nc2ccc3cc(S(=O)(=O)N4CCCCC4)ccc3n2)cc1F`: the activity change, negative = inhibition is -90.2% (active).
Regarding `Cc1ccc(OCC(=O)OCc2cc(=O)n3nc(C4CC4)sc3n2)cc1`, the activity change, negative = inhibition was -34% (inactive).
The value for `COc1ccc(C(CNC(=O)c2ccc(NS(=O)(=O)c3ccc(F)c(C)c3)cc2)N(C)C)cc1` (stereo not drawn) was -9.49% (inactive); that for `Cn1c(=O)c2c(ncn2CC(=O)Nc2cccc(C(F)(F)F)c2)n(C)c1=O` was 2.82% (inactive).
Turning to `CN(Cc1ccccc1)S(=O)(=O)c1ccc(F)c(C(=O)Nc2cccc(Cl)c2Cl)c1`, the activity change, negative = inhibition is 6.47% (inactive).
In the case of `CCOc1ccc(Br)cc1S(=O)(=O)Nc1cccc(S(=O)(=O)N(CC)CC)c1`, the activity change, negative = inhibition was 14.1% (inactive).
In the case of `COc1ccc(N2CCN(S(=O)(=O)c3cc(Br)cnc3N)CC2)cc1`, the activity change, negative = inhibition is 19.7% (inactive).
For `CCc1nnc(SCc2nc(-c3cccc(C)c3)oc2C)c2cc3sc(C)cc3n12`, the activity change, negative = inhibition is 22.7% (inactive).
Take `Cc1ccc(-n2c3nc(=O)[nH]c(=O)c-3cc3c(Cl)cccc32)cc1`: the activity change, negative = inhibition is -14.6% (inactive).
For `Cc1ccc(Nc2c(-c3ccc(C)s3)nc3ccccn23)cc1`, the activity change, negative = inhibition was 74.5% (inactive).
As for `CCOc1ccc2c(=O)c(-c3ccc4c(c3)OCCCO4)c(C)oc2c1`, the activity change, negative = inhibition is 20.1% (inactive).
In the case of `COC(=O)c1scc(-c2ccccc2)c1S(=O)(=O)Nc1ccccc1`, the activity change, negative = inhibition was -65.6% (active).
As to `Cc1ccc(S(=O)(=O)N2CCC(C(=O)Nc3cc(C)ccc3C)CC2)cc1`, the activity change, negative = inhibition was 10.8% (inactive).
In the case of `COc1ccc(C(=O)COC(=O)C(O)c2ccccc2)c(OC)c1` (stereo not drawn), the activity change, negative = inhibition is -26% (inactive).
As for `COc1ccccc1-c1nnc(SCC(N)=O)o1`, the activity change, negative = inhibition was 64.6% (inactive).
As to `CCC(=O)Nc1cccc(C(=O)OCc2cc(=O)n3nc(CC)sc3n2)c1`, the activity change, negative = inhibition is -14.2% (inactive).
Regarding `COC(=O)C(C)N=Cc1ccccc1` (stereo not drawn), the activity change, negative = inhibition was -19.2% (inactive).
For the compound `O=C(CSc1nnc(-c2ccccc2F)o1)Nc1cccc(C(F)(F)F)c1`, the activity change, negative = inhibition was 98.3% (inactive).
With `CC(C)NC(=O)c1nn(-c2ccccc2F)nc1CO`, the activity change, negative = inhibition is -26.3% (inactive).
The value for `COc1ccc(CNS(=O)(=O)c2cc(Br)ccc2Br)cc1` was -5.85% (inactive); that for `C/C(N)=C(/C#N)C(=O)COC(=O)C1=NN(c2ccccc2)C(=O)CC1` was 36.4% (inactive); that for `CN(Cc1cccnc1)C(=O)c1cc(COc2ccc3ncccc3c2)on1` was -81.6% (active).
Regarding `CN(C)S(=O)(=O)c1cc(C(=O)Nc2ccn(C)n2)c(Cl)cc1Cl`, the activity change, negative = inhibition is 0% (active).
As for `Cc1ccc(NC(=O)C(Cc2ccccc2)NS(=O)(=O)c2ccc3c(c2)oc(=O)n3C)cc1C` (stereo not drawn), the activity change, negative = inhibition was 1.25% (inactive).
Take `COc1ccc(C)cc1N(C)C(=O)c1c(C)oc2ncnc(N3CCOCC3)c12`: the activity change, negative = inhibition is -37.3% (inactive).
With `CCOCCCNC(=O)c1c(NC(=O)c2nc(SC)ncc2Cl)sc2c1CCCC2`, the activity change, negative = inhibition is 47.5% (inactive).
`CC(C)NS(=O)(=O)c1ccc(OCC(=O)NC2CCCCCC2)cc1`: the activity change, negative = inhibition was -39.9% (inactive).
For the compound `Cc1ccc2ncc(C(=O)Nc3ccc(OC(F)(F)F)cc3)c(=O)n2c1`, the activity change, negative = inhibition is 19.1% (inactive).
For the compound `O=c1[nH]c2cc(Br)ccc2n2cccc12`, the activity change, negative = inhibition was -16.7% (inactive).
`CCC(C)c1ccccc1NC(=O)CN(C)CC(=O)Nc1ccccc1SC` (stereo not drawn): the activity change, negative = inhibition is -37.9% (inactive).
`Cc1ccc(C(=O)C(=S)N2CCOCC2)cc1`: the activity change, negative = inhibition was 6.2% (inactive).
As to `COc1ccc(N2CCN(c3cc(C)nc4nncn34)CC2)cc1`, the activity change, negative = inhibition is -72.4% (active).
Turning to `OCCN1CCN(C(=S)c2ccc(-c3ccccc3)cc2)CC1`, the activity change, negative = inhibition is -79.4% (active).
Consider `CC1CN(C(=O)c2ccc3c(c2)OCO3)OC(c2ccccc2)O1` (stereo not drawn), for which the activity change, negative = inhibition was 26.2% (inactive).
The value for `Cc1ccc(C(=O)N2CCc3cc(CNC(=O)c4ccc(Br)cc4)ccc32)cc1` was -17.7% (inactive); that for `COc1ccc(Nc2ncc(C(=O)Nc3cc(C)ccc3OC)c3ccccc23)cc1` was -108% (active); that for `Cn1cnc(S(=O)(=O)Nc2ccc3c(c2)OCCO3)c1` was 30.3% (inactive).
With `Cc1csc2nc(COc3ccc(NC(=O)COc4ccccc4)cc3)cc(=O)n12`, the activity change, negative = inhibition was -18.6% (inactive).
Consider `Cc1cc(F)ccc1S(=O)(=O)Nc1ccc(C(=O)N(C)Cc2ccco2)cc1`, for which the activity change, negative = inhibition is -17.3% (inactive).
Consider `CC(CCc1ccccc1)NCC(O)c1cccc([N+](=O)[O-])c1` (stereo not drawn), for which the activity change, negative = inhibition was -22% (inactive).
As to `Cc1cccc(C)c1NC(=O)CNC(=O)c1ccc(N2CCOCC2)c([N+](=O)[O-])c1`, the activity change, negative = inhibition is 25.4% (inactive).
Turning to `Cc1ccc(/C=N/NC(=S)NC2CCCCC2)o1`, the activity change, negative = inhibition is -8.71% (inactive).
The value for `Cn1c(CCC(=O)OCC(=O)NCc2ccccc2Cl)nc(=O)c2ccccc21` was 14.9% (inactive); that for `Cc1cc(C(=O)OCC(=O)c2c(N)n(C)c(=O)n(C)c2=O)c(C)o1` was -20.6% (inactive).
